These results are taken from PubChem BioAssay (NCATS).

Test [1] deals with Cytochrome P450 1A2 (Homo sapiens) (UniProt P05177). Put plainly: p450-cyp1a2 (AID 410). Further: potency means the concentration at half of the fitted maximal effect. The procedure, abridged: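 Luminescent readout of luciferin formed from Luciferin-ME by human CYP1A2; data normalized against complete inhibition by 57 uM furafylline. Enzyme 20nM, substrate 100uM at Km, 100mM KPO4 buffer, 60 min reaction at room temperature.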
For test [2], the target named is Glucocorticoid receptor (Homo sapiens) (UniProt P04150). Nature of the test: GR-EFC Redistribution (AID 451). Further: potency means the concentration at half of the fitted maximal effect. Conditions: CHO-K1 GR-EFC translocation, beta-gal luminescence, 2 h. The procedure, abridged: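 CHO-K1 cells expressing nuclear EA and GR-ED fragments of b-gal; compounds titrated up to 46 uM final, 2 h at 37 C. GR nuclear translocation read as complemented b-gal luminescence after 1 h RT detection.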

Test [3] addresses 3',5'-cyclic-AMP phosphodiesterase 4B (Homo sapiens) (UniProt Q07343). Nature of the test: qHTS Assay for Inhibitors of PDE-IV (AID 607; active means well fitted activation curve with a large enough effect in the main read-out, with a control signal flat, not every such curve was filed as active). The procedure, abridged: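 ACTOne HEK293 cells carry a modified cAMP-gated CNG channel and express endogenous PDE4; plated 1000 cells/well, compounds up to 22.9 uM final. Membrane-potential dye fluorescence (ex 535/em 590) was read; parental cells received 10 uM forskolin + 100 uM RO 20-1724.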
In general terms: Quantitative high-throughput screening tests each substance at several concentrations.

In test [4] the target is Cytochrome P450 2C9 (Homo sapiens) (UniProt P11712). Put plainly: qHTS Assay for Inhibitors and Substrates of Cytochrome P450 2C9 (AID 883; active means well fitted inhibition curve with a large enough effect; further: nearly all actives have a fitted effect of over 60% in size). An outline of the steps:
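Signal: luciferase luminescence reporting luciferin produced by CYP2C9. Conditions: 10nM enzyme, Luciferin-H 100uM at KM, 25mM KPO4, 37C, 60 min NADPH-driven reaction. Reference: 57uM sulphaphenazole as 100% inhibition.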

Test [5] deals with Cytochrome P450 2D6 (Homo sapiens) (UniProt P10635). Put plainly: qHTS Assay for Inhibitors and Substrates of Cytochrome P450 2D6 (AID 891; active means well fitted inhibition curve with a large enough effect; further: nearly all actives have a fitted effect of over 60% in size; further: potency means the concentration at half of the fitted maximal effect). An outline of the steps:
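Human CYP2D6 (5 nM) with 30 uM Luciferin-ME EGE (at Km) in 100 mM KPO4, compound preincubated 10 min, then NADPH regeneration system for 60 min at room temperature. Luciferin read by luminescence; normalized to 1.43 uM quinidine.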

The target in test [6] is Cytochrome P450 2C19 (Homo sapiens) (UniProt P33261). Nature of the test: qHTS Assay for Inhibitors and Substrates of Cytochrome P450 2C19 (AID 899; active means well fitted inhibition curve with a large enough effect; further: nearly all actives have a fitted effect of over 60% in size; further: potency means the concentration at half of the fitted maximal effect). The procedure, abridged: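 Signal comes from luciferase acting on luciferin released by CYP2C19-mediated hydroxylation of Luciferin-H EGE, 10uM (KM). Assay mix: 5nM enzyme, 50mM KPO4; 60 min at 37C with NADPH regeneration. Data normalized against 57uM ketoconazole.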

In test [7] the target is Mitogen-activated protein kinase 10 (Mus musculus) (UniProt Q61831). Nature of the test: JNK3 AlphaScreen Assay (AID 530; active means well fitted curve in either direction with a large enough effect, not every such curve was filed as active;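 further: kinase came from lysate of stimulated human HepG2 cells; signal reports phosphorylation of biotinylated GST-cJun 1-79 at Ser73 with 10 µM ATP; series mostly up to about 57 µM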). The procedure, abridged: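 Pre-activated (IL-1β/TNFα) JNK3 in HepG2 lysates phosphorylates biotin-GST-cJun(1-79), 10 uM ATP; anti-phospho-cJun(Ser73) AlphaScreen read at room temperature, pH 7.6 Tris buffer. Compounds pre-incubated 15 min as titrations.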
Background: In Alpha technology, singlet oxygen from a donor bead excites a nearby acceptor bead.

Unmarked numbers belong to inactive results. Records with an inconclusive call do not appear. Active and inactive are the calls of the source. Unless noted, the call rests on the fitted dose curve. Where only a bound is given, the exact number is not on record here.

Sequence of Cytochrome P450 2D6 (Homo sapiens) (P10635 whole entry, looked up): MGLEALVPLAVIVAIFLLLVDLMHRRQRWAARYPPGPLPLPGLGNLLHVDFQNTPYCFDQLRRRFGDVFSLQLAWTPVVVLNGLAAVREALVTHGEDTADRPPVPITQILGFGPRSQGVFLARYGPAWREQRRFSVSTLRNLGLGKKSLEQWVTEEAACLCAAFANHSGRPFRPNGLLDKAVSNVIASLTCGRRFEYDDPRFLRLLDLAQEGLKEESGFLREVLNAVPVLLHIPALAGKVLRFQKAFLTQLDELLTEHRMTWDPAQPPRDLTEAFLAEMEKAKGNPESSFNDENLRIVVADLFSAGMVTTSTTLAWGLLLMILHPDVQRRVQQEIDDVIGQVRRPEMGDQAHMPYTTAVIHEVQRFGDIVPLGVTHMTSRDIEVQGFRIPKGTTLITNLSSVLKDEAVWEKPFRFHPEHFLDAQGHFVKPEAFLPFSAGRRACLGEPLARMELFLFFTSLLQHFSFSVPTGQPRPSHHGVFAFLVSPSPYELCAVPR
Sequence of Cytochrome P450 2C19 (Homo sapiens) (P33261 whole entry, looked up): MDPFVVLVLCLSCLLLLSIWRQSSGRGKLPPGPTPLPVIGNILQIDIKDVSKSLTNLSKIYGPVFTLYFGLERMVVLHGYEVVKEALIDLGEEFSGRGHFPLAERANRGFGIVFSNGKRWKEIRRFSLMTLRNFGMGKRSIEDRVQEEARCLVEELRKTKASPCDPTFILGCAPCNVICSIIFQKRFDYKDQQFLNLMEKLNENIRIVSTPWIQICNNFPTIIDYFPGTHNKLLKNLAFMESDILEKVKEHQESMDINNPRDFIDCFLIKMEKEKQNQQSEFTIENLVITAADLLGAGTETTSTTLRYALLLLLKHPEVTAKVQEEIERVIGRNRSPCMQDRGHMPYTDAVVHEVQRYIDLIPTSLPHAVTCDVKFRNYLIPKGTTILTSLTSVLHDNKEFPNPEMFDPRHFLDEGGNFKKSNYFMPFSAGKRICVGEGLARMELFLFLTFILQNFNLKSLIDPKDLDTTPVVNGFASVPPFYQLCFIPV
Sequence of Cytochrome P450 1A2 (Homo sapiens) (P05177 whole entry, looked up, the tested form may be a part): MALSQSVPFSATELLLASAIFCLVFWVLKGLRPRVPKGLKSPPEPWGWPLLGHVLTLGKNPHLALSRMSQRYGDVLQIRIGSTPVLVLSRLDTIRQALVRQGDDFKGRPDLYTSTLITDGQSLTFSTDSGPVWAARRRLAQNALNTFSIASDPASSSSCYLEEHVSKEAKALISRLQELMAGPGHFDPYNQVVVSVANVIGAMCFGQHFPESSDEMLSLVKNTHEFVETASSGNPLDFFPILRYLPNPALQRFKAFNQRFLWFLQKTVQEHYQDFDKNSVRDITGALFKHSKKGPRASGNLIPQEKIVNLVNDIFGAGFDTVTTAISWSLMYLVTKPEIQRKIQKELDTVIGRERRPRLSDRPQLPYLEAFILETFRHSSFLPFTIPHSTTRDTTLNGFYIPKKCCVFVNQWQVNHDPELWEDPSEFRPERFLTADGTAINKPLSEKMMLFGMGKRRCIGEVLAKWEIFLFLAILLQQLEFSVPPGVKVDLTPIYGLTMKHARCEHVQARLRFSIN
Sequence of Glucocorticoid receptor (Homo sapiens) (P04150 whole entry, looked up, the tested form may be a part): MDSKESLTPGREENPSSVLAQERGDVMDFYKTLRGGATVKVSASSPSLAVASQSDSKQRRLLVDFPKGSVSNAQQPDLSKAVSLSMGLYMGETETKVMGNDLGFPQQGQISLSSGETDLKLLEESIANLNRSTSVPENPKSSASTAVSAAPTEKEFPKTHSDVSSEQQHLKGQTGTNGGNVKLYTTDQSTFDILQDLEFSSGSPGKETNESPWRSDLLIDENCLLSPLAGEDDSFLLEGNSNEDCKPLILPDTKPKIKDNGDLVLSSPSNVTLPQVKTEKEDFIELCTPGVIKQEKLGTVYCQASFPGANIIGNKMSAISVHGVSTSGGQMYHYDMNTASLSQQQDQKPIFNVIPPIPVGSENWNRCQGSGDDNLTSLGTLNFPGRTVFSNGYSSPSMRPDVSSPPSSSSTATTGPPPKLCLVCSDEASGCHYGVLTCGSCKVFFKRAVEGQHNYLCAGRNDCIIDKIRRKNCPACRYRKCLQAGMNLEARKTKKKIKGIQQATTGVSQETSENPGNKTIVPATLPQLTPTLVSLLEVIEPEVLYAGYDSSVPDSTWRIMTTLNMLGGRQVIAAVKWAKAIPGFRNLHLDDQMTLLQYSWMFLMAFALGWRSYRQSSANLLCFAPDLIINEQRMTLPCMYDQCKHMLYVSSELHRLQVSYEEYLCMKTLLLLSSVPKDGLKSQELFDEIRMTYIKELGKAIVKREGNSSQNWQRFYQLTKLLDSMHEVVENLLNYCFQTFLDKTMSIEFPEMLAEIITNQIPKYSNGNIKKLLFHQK
Sequence of 3',5'-cyclic-AMP phosphodiesterase 4B (Homo sapiens) (Q07343 whole entry, looked up): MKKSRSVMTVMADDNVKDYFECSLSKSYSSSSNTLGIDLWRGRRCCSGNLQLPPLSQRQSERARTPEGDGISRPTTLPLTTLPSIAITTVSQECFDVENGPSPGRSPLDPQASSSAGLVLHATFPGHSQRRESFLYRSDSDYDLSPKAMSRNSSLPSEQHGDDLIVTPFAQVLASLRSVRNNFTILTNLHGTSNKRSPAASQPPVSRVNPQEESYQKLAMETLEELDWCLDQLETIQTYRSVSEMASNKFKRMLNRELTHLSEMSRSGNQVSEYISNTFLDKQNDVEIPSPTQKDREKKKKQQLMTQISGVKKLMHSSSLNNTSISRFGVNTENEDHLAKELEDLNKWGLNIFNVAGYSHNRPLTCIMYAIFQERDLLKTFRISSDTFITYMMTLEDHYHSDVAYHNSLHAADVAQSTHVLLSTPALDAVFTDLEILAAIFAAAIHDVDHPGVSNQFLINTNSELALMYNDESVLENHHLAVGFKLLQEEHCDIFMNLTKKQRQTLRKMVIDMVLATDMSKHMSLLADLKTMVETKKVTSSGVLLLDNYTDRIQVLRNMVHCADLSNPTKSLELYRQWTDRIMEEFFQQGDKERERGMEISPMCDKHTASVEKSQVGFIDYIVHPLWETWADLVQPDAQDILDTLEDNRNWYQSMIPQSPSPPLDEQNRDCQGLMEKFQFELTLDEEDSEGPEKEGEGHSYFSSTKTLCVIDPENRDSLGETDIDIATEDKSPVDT
Sequence of Cytochrome P450 2C9 (Homo sapiens) (P11712 whole entry, looked up): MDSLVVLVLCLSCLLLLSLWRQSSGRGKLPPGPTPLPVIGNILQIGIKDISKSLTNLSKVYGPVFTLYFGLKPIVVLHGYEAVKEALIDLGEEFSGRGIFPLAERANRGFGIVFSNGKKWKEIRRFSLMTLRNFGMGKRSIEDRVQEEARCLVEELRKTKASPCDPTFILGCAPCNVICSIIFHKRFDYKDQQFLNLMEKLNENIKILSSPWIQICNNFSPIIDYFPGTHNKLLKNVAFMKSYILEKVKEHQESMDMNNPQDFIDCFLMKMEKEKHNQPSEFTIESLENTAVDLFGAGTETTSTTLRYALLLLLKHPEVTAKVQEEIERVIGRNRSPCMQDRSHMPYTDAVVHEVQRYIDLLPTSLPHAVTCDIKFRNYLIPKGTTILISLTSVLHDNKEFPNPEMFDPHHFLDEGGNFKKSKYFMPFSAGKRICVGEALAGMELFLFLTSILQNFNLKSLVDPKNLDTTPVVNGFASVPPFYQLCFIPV

With `CC(C)C[C@@H](CC(=O)N[C@@H](CCC(=O)O)CC(=O)O)NC(=O)[C@@H]1CNCC[C@H]1NC(=O)C[C@@H](NC(=O)C[C@H](Cc1c[nH]c2ccccc12)NC(=O)[C@@H]1CNCC[C@H]1N)C(C)C`, the Potency entry in test [1], in test [3], in test [4], in test [5] and in test [6] was “inactive” throughout. In addition, the Potency in test [2] was > 46 µM.
Consider `CC(C)C[C@@H](CC(=O)N[C@@H](CCC(=O)O)CC(=O)O)NC(=O)[C@@H]1CNCC[C@H]1NC(=O)C[C@@H](NC(=O)C[C@H](Cc1ccccc1)NC(=O)[C@@H]1CCCC[C@H]1N)C(C)C`, for which the Potency in test [1] was 31.6 µM (active); in test [2], > 46 µM. Besides, the Potency entry in test [3], in test [4], in test [5] and in test [6] was “inactive” in each case.
Regarding `CC(C)C[C@@H](CC(=O)N[C@@H](CCCN)CC(=O)N[C@@H]1CCNC[C@H]1C(=O)N[C@H](CC(=O)N[C@@H](CCC(=O)O)CC(=O)O)Cc1c[nH]c2ccccc12)NC(=O)[C@@H]1CCCC[C@H]1N`, the Potency result in test [1], in test [7], in test [3], in test [5] and in test [6] was “inactive” each time. Moreover, in test [2], the Potency is > 46 µM.
Turning to `CC(C)C[C@@H](CC(=O)N[C@@H](CCC(=O)O)CC(=O)O)NC(=O)[C@@H]1CCCC[C@H]1NC(=O)C[C@@H](NC(=O)C[C@H](CO)NC(=O)[C@@H]1CNCC[C@H]1N)C(C)C`, the Potency result in test [1], in test [7], in test [3], in test [5] and in test [6] was “inactive” throughout. Also, in test [2], the Potency was > 46 µM.
On to `CCC[C@@H]1C[C@@]1(CCC)C(NC(=O)c1ccc(-c2ccccc2)cc1)c1cccc(Cl)c1` (some centres not stated), for which the Potency result in test [1], in test [7] and in test [3] was “inactive” in each case.
For the compound `COC(=O)[C@@]1(Cc2ccccc2)[C@H]2c3cc(C(=O)N(C)C)n(CCN4CNCC4=O)c3C[C@H]2CN1C(=O)c1ccccc1`, the Potency in test [1] was 5.01 µM (active). Moreover, the Potency entry in test [7] and in test [3] was “inactive” each time.
Consider `Clc1ccc(CO[C@@H](Cn2ccnc2)c2ccc(Cl)cc2Cl)cc1`, for which the Potency is 0.1 µM (active) in test [1], > 20.6 µM in test [2], 0.199 µM (active) in test [5] and 0.0631 µM (active) in test [6].
For the compound `O=C(Nc1ccc2ccccc2c1)[C@@H]1C[C@H]1[C@@H](NP(=O)(c1ccccc1)c1ccccc1)c1ccccc1`, in test [1], the Potency was 20 µM (active). Moreover, the Potency entry in test [7] and in test [3] was “inactive” each time.
